From PubChem BioAssay AID372 (MTDP, 2006) come the findings set out here.

Values joined by “and” are separate entries in the source; they are usually repeats but may differ in a detail not shown here. Equal values may be shown once. About 770 (0.77%) of roughly 100,000 compounds were called active. No stated cut-off is given here; in the data, active means inhibition above about 50%; inactive means the rest. Many of the other results were omitted from the sample, so actives are more common in it than they were.

This experiment has as its target Gag-Pol polyprotein (Human immunodeficiency virus type 1 group M subtype B (isolate HXB2)) (UniProt P04585). In words: RNase H inhibition, HIV 1 Gag Pol polyprotein, FRET biochemical assay, screening (AID 372). To be noted: HIV-1 RT RNase H, FRET RNA/DNA substrate fluorescence; at 10 µM; active compounds read high.
With `CCN(CC)c1ccc(C(NC(C)=O)NC(C)=O)cc1`, the inhibition – broadly, the share of the control response that was lost under treatment – is 0% (inactive).
The value for `CC(=O)C1=C(O)C(=O)N(c2ccc(Br)cn2)C1c1ccc([N+](=O)[O-])cc1` (stereo unspecified) was 0% (inactive); that for `COc1cc(/C=C2\SC(=S)NC2=O)ccc1OS(=O)(=O)c1ccc(C)cc1` was 24% (inactive); that for `Cc1ccccc1Nc1ncc(-c2ccc3ccccc3c2)s1` was 22% (inactive).
The value for `CCc1c(C)c2ccc(OC)c(C)c2oc1=O` was 8% (inactive); that for `Cc1ccccc1OCC(=O)Nc1ccc2nn(-c3ccccc3)nc2c1` was 8% (inactive).
Consider `N#Cc1c(/N=C/c2cc(Br)ccc2Br)sc2c1CCCC2`, for which the inhibition was 15% (inactive).
The result for `Cc1csc(NC(=O)C2CC3CCC2C3)n1` (stereo unspecified) reads 4% (inactive).
The value for `Clc1cccc(OCCN2CCOCC2)c1Cl` was 0% (inactive); that for `Cc1oc(C(=O)O)cc1CSc1nc2ccccc2[nH]1` was 5% (inactive).
Take `Cc1cc(=O)[nH]c(SCC(=O)c2ccc(Br)cc2)n1`: the inhibition is 4% (inactive) and 9% (inactive).
The value for `CCOC(=O)C1=c2s/c(=C\c3ccc(O)c(OCC)c3)c(=O)n2C(N)=C(C#N)C1c1ccc(O)c(OCC)c1` (stereo unspecified) was 4% (inactive); that for `CC(=O)c1cc(C#N)c(SCC(=O)c2ccc(O)c(O)c2)nc1C` was 75% (active).
Consider `CC(=O)N(c1ccccc1)C1CC(C)Nc2ccccc21` (stereo unspecified), for which the inhibition is 1% (inactive).
`CCOC(=O)C1=C(C)N=c2s/c(=C\c3ccc(O)c(OC)c3)c(=O)n2C1c1cc(OC)ccc1OC` (stereo unspecified): the inhibition was 0% (inactive).
Regarding `CN(c1ccc(C(=O)Nc2cc(Cl)ccc2Cl)cc1)S(=O)(=O)c1ccccc1`, the inhibition was 54% (active).
The value for `Cc1cc2c(cc1C)CN(c1cccc(C(=O)N/N=C/c3ccc(N(C)C)cc3)c1)C2` was 47% (inactive); that for `CCOc1ccccc1NC(=O)CCN1C(=O)/C(=C/c2ccccc2Cl)SC1=S` was 13% (inactive).
For the molecule `S=c1[nH]c2ccccc2n1CCOc1ccccc1`, the inhibition is 30% (inactive).
The value for `OCc1ccc(-c2cccc(Cl)c2)o1` was 28% (inactive); that for `Cc1cccc(-c2nc3cc(NC(=O)Cc4ccc(Cl)cc4)ccc3o2)c1` was 53% (active).
As for `CN1C(=O)/C(=C/c2ccc(O)c(O)c2)SC1=S`, the inhibition was 83% (active).
On to `CC(=O)Nc1ccccc1NC(=O)c1cccc(F)c1`, for which the inhibition is 0% (inactive).
The result for `Cc1ccc(C(=O)Oc2ccccc2C(=S)N2CCOCC2)cc1` reads 0% (inactive); that for `N#C/C(=C\C=C\c1ccccc1[N+](=O)[O-])c1nc(-c2cc3cc([N+](=O)[O-])ccc3oc2=O)cs1`, 6% (inactive); that for `O=C1c2ccccc2-c2onc3ccc(Oc4ccccc4)c1c23`, 2% (inactive).
With `CCOc1cccc(NC(=O)/C(C#N)=C\c2ccc(-c3cccc([N+](=O)[O-])c3)o2)c1`, the inhibition was 10% (inactive).
The value for `O=C(NC(=S)Nc1cccc(-c2nc3cc(Cl)ccc3o2)c1)c1ccc(F)cc1` was 57% (active).
The result for `COc1cc(C(=O)N/C(=C/c2ccc(Br)cc2)C(=O)NC(C)C(=O)O)cc(OC)c1OC` (stereo unspecified) reads 3% (inactive); that for `CCCC(=O)N1c2c(C)cccc2C(Nc2ccccc2C)CC1C` (stereo unspecified), 12% (inactive); that for `COc1cccc(/C=N/NC(=O)c2ccccc2O)c1`, 11% (inactive).
The value for `CCCC(=O)Nc1ccc(N2CCOCC2)c(Cl)c1` was 0% (inactive).
On to `CCOc1ccc(C(=O)Nc2ccc([N+](=O)[O-])cc2OC)cc1Cl`, for which the inhibition is 14% (inactive).
The value for `CCOc1ccc(C(=O)NC(=S)Nc2ccc([N+](=O)[O-])cc2OC)cc1Cl` was 50% (active); that for `O=C(N/N=C/c1ccc2ccccc2c1)c1ccc(O)cc1` was 12% (inactive); that for `COc1cc(/C=C2\SC(=S)NC2=O)cc(Br)c1OC` was 5% (inactive).
The value for `CCOc1ccc(C(=O)NC(=S)Nc2ccc(C)cc2)cc1Br` was 11% (inactive).
The result for `CC(C)C(NC(=O)CN(c1ccccc1F)S(C)(=O)=O)C(C)C` reads 11% (inactive).
On to `Cc1cccc(N2CCN(CN3C(=O)/C(=C/c4ccc(C)o4)SC3=S)CC2)c1`, for which the inhibition is 2% (inactive).
The result for `O=C(NCCCN1CCOCC1)/C(=C/c1ccc(-c2ccc(Cl)cc2)o1)NC(=O)c1ccccc1` reads 0% (inactive); that for `O=C(COc1cc(O)c2c(=O)cc(-c3ccccc3)oc2c1)c1ccccc1`, 3% (inactive).
The result for `COc1ccc(C(=O)Nc2ccc(S(=O)(=O)Nc3ncccn3)cc2)cc1OC` reads 0% (inactive); that for `COc1cc2ccccc2cc1C(=O)Nc1cc([N+](=O)[O-])ccc1F`, 46% (inactive); that for `O=C1c2cccc3c([N+](=O)[O-])ccc(c23)N1c1ccccc1`, 56% (active).
The result for `O=C(COc1ccc(Cl)cc1Br)Nc1ccc2c(c1)OCCO2` reads 36% (inactive); that for `COc1ccc(OS(=O)(=O)c2cc(Cl)c(Cl)cc2Cl)cc1`, 31% (inactive).
As to `Cc1ccccc1CNC(=O)c1ccc(N(C)S(=O)(=O)c2ccccc2)cc1`, the inhibition was 0% (inactive).
As for `CCn1c2ccccc2c2cc(NC(=O)COc3ccccc3Cl)ccc21`, the inhibition is 7% (inactive).
The value for `CCc1ccc(-c2nc(-c3ccccn3)no2)cc1` was 15% (inactive).
The result for `O=C(NC(=S)Nc1ccc2oc(-c3ccc(F)cc3)nc2c1)c1ccc(Cl)cc1` reads 0% (inactive); that for `Cc1cc2nc(-c3cccc(NC(=O)/C=C/c4ccco4)c3)oc2cc1C`, 12% (inactive).
Take `Oc1ccc(Br)cc1/C=N/c1c(-c2ccco2)nc2ccccn12`: the inhibition was 15% (inactive).
The result for `CC1(C)C(c2ccccc2)=[N+]([O-])C2(CCCCC/C2=N\NC(N)=O)N1O` (stereo unspecified) reads 0% (inactive); that for `C/C(=N/NC(=O)C1COc2cc3ccccc3cc2O1)c1ccc([N+](=O)[O-])cc1` (stereo unspecified), 10% (inactive).
The value for `Cc1cc2nc(-c3ccc(NC(=O)/C=C/c4ccco4)cc3)oc2cc1C` was 57% (active); that for `N#C/C(=C/Nc1cc(Cl)cc(Cl)c1)c1nc(-c2ccc3c(c2)OCO3)cs1` was 39% (inactive); that for `O=C1c2ccccc2C(=O)N1CCc1nc2ccccc2c(=O)n1-c1ccc(Br)cn1` was 40% (inactive).
Consider `O=C(Nc1ccc(-c2nc3ccccc3[nH]2)cc1)c1ccc(Cl)cc1`, for which the inhibition is 14% (inactive).
Take `O=C(CCCN1C(=O)c2cccc3cccc(c23)C1=O)OCc1ccc2c(c1)OCO2`: the inhibition is 31% (inactive).
The result for `CCOC(=O)C1=C(C)N=c2s/c(=C\c3ccc(-c4ccc(Cl)c(Cl)c4)o3)c(=O)n2C1c1ccc(OC)c(OC)c1` (stereo unspecified) reads 9% (inactive); that for `COc1cc(OC)cc(C(=O)Nc2ccc3oc(-c4ccc(I)cc4)nc3c2)c1`, 16% (inactive); that for `COc1ccc(-c2n[nH]c(=S)n2/N=C/c2ccccc2Br)cc1`, 12% (inactive).
The result for `CCCC(=O)Nc1ccc(NC(=O)c2ccc(-c3ccc([N+](=O)[O-])cc3OC)o2)cc1` reads 56% (active); that for `COc1ccc(-n2nc3ccc(NC(=O)/C=C/c4ccco4)cc3n2)cc1`, 48% (inactive); that for `COc1cc(/C=C2/SC(=S)NC2=O)ccc1OC(C)C`, 1% (inactive).
As to `O=C1NN(c2ccc(Cl)c(Cl)c2)C(=O)/C1=C/c1ccc(O)c(O)c1`, the inhibition was 49% (inactive).
